This excerpt belongs to a sample that is enriched for hits.
Mac1 fbg enh – increases human CD11b/CD18 adhesion to fibrinogen; K562 CD11b/CD18 adhesion to fibrinogen, ATPlite luminescence; activation, % at 10 µM; actives 0.07% (n = 93,000); AID 1499;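 active means 10 µM primary screen giving 50% or more activity, confirmed by 40% or more on retest at that dose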
Cav32 inh – blocks human Cav3.2 T-type calcium channel; O95180; Cav3.2-expressing cells, Fluo-4 calcium fluorescence FDSS; stronger effect = lower value; B-score at 10 µM; actives 4% (n = 100,000); AID 449739;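 active means single-dose well whose peak fluorescence ratio is a statistical outlier from its plate by either plate-standardised score or position-corrected B-score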
Mac1 fbg inh – CD11b/CD18-fibrinogen binding inhibition. P05107+P11215. K562 CD11b/CD18 adhesion to fibrinogen, ATPlite luminescence; Mn2+ added to activate the integrin. inhibition, % at 10 µM. actives 0.54% (n = 93,000);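 active means primary inhibition of 50% or more at 10 µM, then 40% or more on retest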
E coli WT exp – E. coli BW25113 growth inhibition, expanded screen. OD600 absorbance. growth inhibition, % at 100 µM. actives 0.15% (n = 98,000);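 active means growth inhibition above about 50% at one test dose, limit read from the data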;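 further: growth measured after 20 h incubation at 37 °C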
The depositor's hits bear a star; . = no result given.

SMILES | Mac1 fbg enh | Cav32 inh | Mac1 fbg inh | E coli WT exp
COc1cccc(C(=O)OC(C)CN2CCCC2)c1 (centres undefined) | -1.1 | -0.196 | 5.4 | 1.0
CCOC(=O)C1=NN(c2ccccc2C)C2=NC(C)=C(C(=O)OC)C(c3cccs3)N12 (centres undefined) | . | -5.96* | . | .
COc1ccc(CNC(=O)C2COc3ccccc3O2)c(OC)c1 (centres undefined) | 1.3 | . | 9.1 | -4.0
Clc1ccc(C(c2nnnn2C2CCCCC2)N(Cc2cccnc2)Cc2ccco2)cc1 (centres undefined) | . | -3.85* | . | .
CN1/C(=C\C(=O)COC(=O)CN2C(=O)C3CC=CCC3C2=O)C(C)(C)c2ccccc21 (centres undefined) | -5.7 | 0.506 | -6.0 | 2.0
O=C(c1cc(NC(=O)C23CC4CC(CC(C4)C2)C3)cc(NC(=O)C23CC4CC(CC(C4)C2)C3)c1)N1CCCCC1 | . | -8* | . | .
O=C1CCSc2ccc(Cl)cc2N1Cc1cccc(Cl)c1 | 2.0 | -3.45 | 9.6 | 8.0
CC1CC(NC(=O)Cc2ccc(Br)cc2)CC(C)(C)C1 (centres undefined) | . | -7.44* | . | .
Cc1cc(C)n2cc(CSc3nc4ccccc4s3)nc2n1 | -3.1 | . | 14.0 | .
O=C(NC1CCCCC1)c1ccccc1NC(=O)C1CC(=O)N(c2ccc(Cl)cc2)C1 (centres undefined) | . | -0.561 | . | .
CC(=O)OC1COC(OC2C(O)C(C)OC(OC3C(OC4CCC5(C)C(CCC6(C)C5CC=C5C7CC(C)(C)CCC7(C(=O)O)CCC56C)C4(C)CO)OCC(O)C3O)C2O)C(O)C1OC(C)=O (centres undefined) | . | -4.99* | . | .
CCCOc1cc(N(CC)CC)ccc1/C=C(/C#N)c1nc2ccc(C)cc2[nH]1 | -2.0 | -5* | 12.9 | -25.0
CC(C(=O)NCc1ccco1)n1cc(C(=O)c2ccco2)c2ccccc21 (centres undefined) | -3.3 | -0.0156 | -5.7 | -1.0
COc1ccc(C(=O)Oc2ccc(=O)n(-c3ccccc3)n2)cc1 | . | -0.0614 | . | -11.0
COc1cccc(CNC(=O)C2=C(C)C(=O)OC23CCC(C)CC3)c1 (centres undefined) | 0.6 | -1.04 | -2.5 | 12.0
CSc1cc(-c2ccc(Cl)cc2)c(C(=O)N2CCCC2)s1 | 5.2 | -4.39* | 10.0 | 2.0
NC(=O)SCC(=O)Nc1cccc(Cl)c1 | 6.3 | -5.41* | -22.2 | -6.0
O=C(c1cc2nc(-c3cccs3)cc(C(F)(F)Cl)n2n1)N1CCCc2ccccc21 | 11.3 | -1.96 | -8.3 | -3.0
CCOC(=O)CSCC(=O)Nc1c(C(=O)C2CC2)oc2ccccc12 | . | -4.69* | . | .
CN1/C(=C\C(=O)CN2C(=O)NC3(CCCCCC3)C2=O)C(C)(C)c2ccccc21 | 6.4 | -4.16* | 1.9 | -2.0
O=C(c1ccc2c(=O)n3c(nc2c1)CCCCC3)N1CCN(C(c2ccccc2)c2ccccc2)CC1 | 2.6 | -4.82* | 1.4 | 2.0
CCOC(=O)c1cc2sccc2n1CC(=O)N1CCCc2ccccc21 | -1.1 | -3.85* | -0.9 | -3.0
CN1CCc2nc3sc(C(=O)C45CC6CC(CC(C6)C4)C5)c(N)c3cc2C1 | 117.7* | . | 12.6 | 5.0
Cc1ccc(S(=O)(=O)N2C(=S)SCC2(C)C)cc1 | -4.2 | 0.167 | -13.2 | 1.0
CCC(c1nnnn1C1CCCCC1)N(Cc1ccco1)Cc1cc2ccc(OC)cc2[nH]c1=O (centres undefined) | -0.8 | -0.677 | 23.2 | -8.0
SMILES | Mac1 fbg enh | Cav32 inh | Mac1 fbg inh | E coli WT exp
CCOC(=O)C1=C(C)NC(=S)N(C(C)=O)C1c1ccc(Cl)cc1 (centres undefined) | . | -5.53* | . | .
CC(C)(C)c1ccc(C(=O)CCCSC2=C(C#N)C(c3ccco3)C3=C(CCCC3=O)N2)cc1 (centres undefined) | -3.5 | -4.31* | 22.7 | -22.0
O=C(Nc1ccccc1N1CCN(C(=O)c2ccc(Cl)cc2)CC1)c1cc2ccccc2o1 | 13.9 | -3.11* | -33.0 | -10.0
CCOC(=O)C1(C)/C(=N/Nc2ccccc2Cl)C(=O)C(=O)N1c1ccccc1 (centres undefined) | -1.3 | -4.94* | 31.8 | -2.0
CCCCCCNc1nc(NCc2ccco2)nc(OCC)n1 | -2.1 | -7.2* | 22.7 | -4.0
O=C(CSc1nnc(CNc2ccc(F)cc2)n1-c1ccccc1)N1CCOCC1 | . | 1.34 | . | .
COc1ccccc1NC(=O)CCc1nc(-c2cccs2)no1 | -4.3 | 0.854 | -41.4 | 8.0
Oc1c(CN2CCc3ccccc3C2)cc(Cl)c2cccnc12 | -2.4 | . | 14.4 | 86.0*
O=C(NC(=S)NNC(=O)c1cccs1)c1ccco1 | . | . | . | 67.0*
COc1cccc(C2=CC(=O)CC(C)(C)C2)n1 | . | -0.00365 | . | .
O=C(COc1ccc(F)cc1)N1c2ccccc2CCc2ccccc21 | -1.9 | . | 3.7 | .
CCC1CCCCN1S(=O)(=O)c1ccc(C(=O)Nc2nnc(-c3cccs3)o2)cc1 (centres undefined) | . | -8.51* | . | 8.0
O=C(Nc1ccccc1)N1CCN(Cc2ccc3c(c2)OCO3)CC1 | 2.2 | -5.54* | -2.7 | 5.0
O=C(O)Cn1c(SCCOc2ccccc2F)nc2ccccc21 | -2.0 | -5.35* | -5.0 | 2.0
O=C(O/N=C1\CCCCC1c1ccc([N+](=O)[O-])cc1[N+](=O)[O-])c1c(F)cccc1F (centres undefined) | . | -1.28 | . | -7.0
C/C=C1\COC(C(=O)NCc2cccc(OC)c2OC)(C(F)(F)F)C=C1C=C1CCCCC1 (centres undefined) | . | -4.21* | . | .
N#CC1=C(N)Oc2cc(O)ccc2C1c1cccs1 (centres undefined) | -0.4 | -3.01 | -4.8 | -3.0
Cc1cc(C)c(NC(=O)CSc2nnc(SCC(=O)Nc3c(C)cc(C)cc3C)n2N)c(C)c1 | -2.6 | 0.314 | -23.0 | -4.0
Cc1ccc2nc(SCc3ccc([N+](=O)[O-])cc3)[nH]c2c1 | . | -5.8* | . | 24.0
CCN(CC)S(=O)(=O)c1ccc(NS(=O)(=O)c2ccc(C)c(C)c2)cc1 | -1.7 | -4.35* | -4.3 | -3.0
CCN(CC)S(=O)(=O)c1ccc(S(=O)(=O)N(CC(=O)Nc2ccccc2)Cc2ccco2)cc1 | . | -1.04 | . | .
CCc1ccc(Cn2nnc(C(=O)Nc3cccc(C)c3)c2N)cc1 | -0.3 | -0.921 | -6.3 | -4.0
FC(F)(F)c1ccc(CN2CCCCCC2)cc1 | -2.4 | -0.00219 | -7.1 | -10.0
NC(=O)CC(c1ccccc1)c1ccco1 (centres undefined) | . | 0.122 | . | 3.0
Cc1ccc(OCc2nnc(SCC(=O)c3cccs3)n2-c2ccccc2)cc1C | . | -4.74 | . | -5.0
SMILES | Mac1 fbg enh | Cav32 inh | Mac1 fbg inh | E coli WT exp
CCOC(=O)/C(=C\c1ccccc1)C(=O)c1cc(C(C)=O)c(Nc2ccccc2)s1 | 0.1 | -1.08 | -6.2 | -21.0
CC1CC(c2ccccc2)n2nc(NC(=O)c3ccco3)nc2N1 (centres undefined) | -2.8 | -1.11 | -5.3 | -4.0
COc1cc2oc3ccccc3c2cc1N(CC(=O)N1CCCCC1)S(=O)(=O)c1ccc(C)cc1 | 8.7 | -0.489 | -8.5 | -11.0
CCCC1=NN2C(=N)/C(=C\c3ccc(SCc4ccco4)o3)C(=O)N=C2S1 | 4.2 | -1.45 | 64.5* | -2.0
Cc1nc(CS(=O)(=O)c2ccccc2)cc(Sc2ccc(Cl)cc2Cl)n1 | 1.5 | -5.69* | -1.7 | -17.0
O=C(Nc1nccs1)C(NS(=O)(=O)c1ccc(Br)s1)c1ccccc1 (centres undefined) | -3.4 | -5.76* | 0.2 | -4.0

Screens deposited in PubChem by several laboratories.
